# Laboratory results as given in the supplement of paper PMC8728848.
# The full list was thinned out, with the strongest signals kept by preference.
# Experiments:
# Assay in all cases: glycan array binding signal (z-score within array); higher = stronger binding
# Conditions in all cases: glycan notation: IUPAC condensed, linker removed
# [1] = tested on: Gal(b1-4)GlcNAc
# Method in brief: (§1)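 Glycan array data came from 3228 arrays in the Consortium for Functional Glycomics database, and only arrays with an available protein sequence were kept. Glycan names were put into IUPAC-condensed notation, and columns mapping to the same glycan were averaged. The binding signal is a within-array Z-score, averaged across arrays of one protein sequence run at different concentrations or buffers and across linkers. A negative Z-score can be read as non-binding.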
# [2] = tested on: Gal3S(b1-3)GalNAc
# Method in brief: as §1
# [3] = tested on: Gal3S(b1-4)[Fuc(a1-3)]Glc6S
# Method in brief: as §1
# [4] = tested on: Gal(b1-4)Glc
# Method in brief: as §1
# [5] = tested on: Gal3S(b1-4)Glc
# Method in brief: as §1
# [6] = tested on: Gal(b1-6)Gal
# Method in brief: as §1
# [7] = tested on: Gal3S(b1-3)GlcNAc
# Method in brief: as §1
# [8] = tested on: Gal3S(b1-3)[Fuc(a1-4)]GlcNAc
# Method in brief: as §1
# [9] = tested on: Gal3S(b1-4)GlcNAc
# Method in brief: as §1
# [10] = tested on: Gal3S(b1-4)[Fuc(a1-3)]GlcNAc
# Method in brief: as §1
substance,measurement,setting,value
"SpGH101 (Streptococcus pneumoniae), Q8DR60",glycan array binding signal (z-score),[1],-0.157
same,glycan array binding signal (z-score),[2],5.02
same,glycan array binding signal (z-score),[3],0.164
LcI (Legionella pneumophila),glycan array binding signal (z-score),[4],0.081
same,glycan array binding signal (z-score),[5],3.4
"Wza (Escherichia coli), P0A930",glycan array binding signal (z-score),[6],-0.876
same,glycan array binding signal (z-score),[7],0.986
"SiiE (Salmonella typhimurium), A0A0H3NVH0",glycan array binding signal (z-score),[8],-0.012
"BambL (Burhholderia ambifaria), Q0B4G1",glycan array binding signal (z-score),[8],0.713
AgI/IIC123-GFP (Streptococcus mutans),glycan array binding signal (z-score),[9],-0.345
same,glycan array binding signal (z-score),[10],0.852
